# Measured values from PubChem BioAssay (NCATS).
# Several values for one entry are separate records, joined by “and”; a condition that tells them apart may be missing. Equal entries are not always repeated. Inconclusive results are not listed. Some structures have more than one record in an assay (separate samples or runs), and their calls can disagree. Unmarked numbers belong to inactive results. Activity calls are given as the source filed them. Calls follow the shape of the dose curve; as a rule, active = well fitted inhibition curve with a large enough effect; inconclusive = small, poorly fitted or top-dose-only effect; inactive = flat fitted curve, though single readings scatter.
# Tested on: KB-3-1
# Test: Cytotoxic Profiling of Annotated Libraries Using Quantitative High-Throughput Screening (AID 1296008); also: nearly all actives have a fitted effect of over 60% in size
# Conditions: Five cell lines viability, CellTiter-Glo ATP luminescence, 48-72 h; max response: active compounds read low
# Summary of the method: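 Cytotoxicity was measured as CellTiter-Glo ATP luminescence, read after 10 min at room temperature. Compound treatment of the cells lasted 48 or 72 hr at 37 degrees Celsius in a qHTS format.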
# % is scaled to controls: 0 for no effect and ±100 for the full control effect; potency is read from the fitted curve at half-maximal effect.
Structure (SMILES),max response,Potency,outcome
CC(c1cc2ccccc2s1)N(O)C(N)=O (stereo unspecified),0.162% and -9.2%,,
Cc1ccnc(NS(=O)(=O)c2ccc(NC(=O)Nc3ccc(S(=O)(=O)Nc4nccc(C)n4)cc3)cc2)n1,,2350 nM (active),inactive
CNC[C@H](O)c1cccc(O)c1,3.69%,,inactive
OC(CCN1CCCCC1)(c1ccccc1)C1CC2C=CC1C2 (stereo unspecified),-2.63% and -12.8%,,inactive
O=NN(CCCl)C(=O)NCCCl,10.2% and 5.9%,,
O=C(Nc1ccc(F)c(C(F)(F)F)c1)Nc1nnc(-c2ccncc2)s1,-7.12% and -14.7%,,
Cc1c(C)c2c(c(C)c1O)CCC(C)(COc1ccc(CC3SC(=O)NC3=O)cc1)O2 (stereo unspecified),-2.71% and -9.42%,,
NC(N)=NC(=O)c1nc(Cl)c(N)nc1N,,,inactive
COc1ccc(CCN2CCN(CCCc3ccccc3)CC2)cc1OC,0.435% and -5.04%,,
O=c1n(CCCN2CCN(c3cccc(Cl)c3)CC2)nc2ccccn12,-0.946% and 1.57%,,
Cc1[nH]c(=O)c(C#N)cc1-c1ccncc1,6.66% and -5.96% and -18.3%,,
COc1cc(Nc2ncc3c(n2)-c2ccc(Cl)cc2C(c2c(F)cccc2OC)=NC3)ccc1C(=O)O,,2090 nM (active),
CC(C[N+](C)(C)C)OC(N)=O (stereo unspecified),3.39% and 7.21%,,
